Screens (PubChem BioAssay)
DT40 TDP1 no CPT = qHTS for Inhibitors of human tyrosyl-DNA phosphodiesterase 1 (TDP1): qHTS in cells in absence of CPT | DT40 Tdp1-/- hTDP1 cells, no CPT, ATP luminescence, 48 h | Potency, µM (highest dose often 46.2 µM), usual class: inhibitors | 15% of 420,000 active; further: nearly all actives have a fitted effect of over 55% in size
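A cellular qHTS used chicken DT40 cells lacking endogenous Tdp1 but carrying stably transfected human TDP1. Compounds were applied without camptothecin, and cell growth kinetics were judged by ATP-dependent luminescence after ≥48 hr.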
HT1080 IDH1KD tx = qHTS for induction of synthetic lethality in tumor cells producing 2HG: qHTS for the HT-1080-IDH1KD cell line | HT-1080 IDH1 knockdown viability, ATP luminescence, 48 h | Potency, µM (series often up to 46.1 µM), usual class: cytotoxic | 2% of 360,000 active | AID 686971, 2013
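Cytotoxicity counter-line: IDH1KD HT-1080, 48 h, CellTiter-Glo. Curves classed by r2, magnitude and activity.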
DT40 TDP1 CPT = qHTS for Inhibitors of human tyrosyl-DNA phosphodiesterase 1 (TDP1): qHTS in cells in presence of CPT. chicken DT40 Tdp1-/-;hTDP1 cells + 20 nM CPT, ATP luminescence, 48 h. Potency, µM (series often up to 46.2 µM), hits mostly inhibitors. 12% of 420,000 active; further: nearly all actives have a fitted effect of over 55% in size
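Chicken DT40 Tdp1-/- cells complemented with human TDP1, 400 cells/well, exposed to compounds plus 20 nM camptothecin for at least 48 h at 37 C; viability read as ATP content by CellTiter-Glo luminescence.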
HT1080-NT tox = qHTS for induction of synthetic lethality in tumor cells producing 2HG: qHTS for the HT-1080-NT fibrosarcoma cell line. HT-1080-NT fibrosarcoma viability, CellTiter-Glo ATP luminescence, 48 h. Potency, µM (doses to about 46.1 µM), hits mostly cytotoxic. 1.6% of 360,000 active. AID 686970, 2013;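 further: NT is the 2HG producing partner of a matched IDH1 knockdown line; nearly all actives have a fitted effect of over 55% in size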
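Toxicity toward the 2HG-producing NT line was scored as %Activity, normalised to DMSO and no-cell wells, from CellTiter-Glo luminescence after 48 hours' treatment.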
IL-1B inflam inh = qHTS for Inhibitors of Inflammasome Signaling: IL-1-beta AlphaLISA Primary Screen; activity change, % at 57.5 µM; THP-1 LPS/ATP IL-1B secretion, AlphaLISA, 16 h; active compounds read low; 4.7% of 360,000 active; in the data active means activity change below about -50%; inconclusive means mostly about -30% to -49%
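THP-1 cells pretreated 1 hr with compounds (up to 57.5 uM final), then stimulated with LPS (250 ng/mL final) plus ATP (1.25 mM final); secreted IL-1B measured by AlphaLISA after 16 hr, decreased signal indicating inhibition.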
ELG1 repair inh = qHTS screen for small molecules that inhibit ELG1-dependent DNA repair in human embryonic kidney (HEK293T) cells expressing luciferase-tagged ELG1 | HEK293T ELG1-luciferase reporter, luminescence, 16 h; DNA damage induced by 5-fluorouridine | Potency, µM (series often up to 46.1 µM), usual class: inhibitors | 2.3% of 330,000 active | AID 504467, 2011; further: nearly all actives have a fitted effect of over 55% in size
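DMSO vehicle served as the neutral condition. Each well held 2,000 cells given 5-fluorouridine plus compound; after 16 hr at 37 °C/5% CO2, ONE-Glo was added and luciferase measured 30 min later.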
A number is an active result; - = inactive; ? = inconclusive; . = no result shown. Hits are enriched below; roughly 19% of the tested compounds scored in any of these assays. Unless noted, the call rests on the fitted dose curve; in most records, active means well fitted curve in the direction sought with a large enough effect; inconclusive means small, poorly fitted or top-dose-only effect, or another doubt; inactive means no such curve, though single readings can be large; an effect the other way counts as inactive or inconclusive.

SMILES	DT40 TDP1 no CPT	HT1080 IDH1KD tx	DT40 TDP1 CPT	HT1080-NT tox	IL-1B inflam inh	ELG1 repair inh
CC1=C/C(=C(/c2ccc(O)c(C)c2)c2ccccc2S(=O)(=O)O)C=CC1=O	-	-	-	-	-	-
CCOP(=O)(OCC)C(Nc1ccc(F)cc1)c1ccccc1 (stereo unspecified)	-	-	-	-	-	-
S=C(Nc1cccc2ccccc12)NC1CCCCC1	16µM	-	?	-	-	?
Cc1ccccc1CN1C(=O)c2ccccc2Sc2ccc(C(=O)NC3CCCCC3)cc21	16µM	.	15µM	.	.	.
COc1ccc(-c2cc(=O)n(-c3nc4ccccc4[nH]3)[nH]2)cc1	-	?	35.5µM	22.4µM	-	?
CCCCn1c(N)c(S(=O)(=O)c2ccc(C)cc2)c2nc3ccccc3nc21	?	?	-	?	-81	?
O=C(C1CCN(S(=O)(=O)Cc2ccccc2)CC1)N1CCN(c2cccc(Cl)c2)CC1	?	.	-	.	.	.
CCC(c1nnnn1Cc1ccccc1)N1CCN(C/C=C/c2ccccc2)CC1 (stereo unspecified)	15µM	?	?	-	-	.
Cc1ccc(/C=C/C(=O)c2nc3ccccc3[nH]2)cc1	16µM	-	21µM	-	?	?
CCN(CC(=O)Nc1ccc(OC)cc1)C(=O)CN1C(=O)NC(C)(c2ccc3ccccc3c2)C1=O (stereo unspecified)	?	-	?	-	?	-
Cc1cc(C(=O)OCC(=O)c2ccc(Cl)c([N+](=O)[O-])c2)c2cccc(C)c2n1	?	-	?	-	-	-
COc1ccc(/C=C/C(=O)NC(=S)NNC(=O)c2ccco2)cc1OC	23µM	-	?	-	-	-
CCc1nn2c(=O)c(S(=O)(=O)Nc3ccccc3)c(C)nc2s1	-	-	-	-	-	-
O=c1c2oc3ccccc3c2n(Cc2cccc(Cl)c2)c(=O)n1Cc1ccco1	16µM	.	16µM	.	.	.
Cc1ccc(C)c(S(=O)(=O)N2CCCOC2CNC(=O)C(=O)NCCc2ccccc2)c1 (stereo unspecified)	16.4µM	-	?	-	-	-
CCC(C)C(=O)Nc1nc(-c2ccc3c(c2)NC(=O)CO3)cs1 (stereo unspecified)	18.4µM	-	?	-	-	-
COc1ccc(-c2csc3ncnc(N4CCN(c5cccc(C)c5C)CC4)c23)cc1	?	?	14.6µM	-	-	?
COc1cccc(NC(=O)CN(c2cccc(C(F)(F)F)c2)S(C)(=O)=O)c1	-	-	-	-	?	?
O=C(NCc1ccccc1Cl)c1ccc(NC(=O)c2nsc3ccccc23)cc1	18µM	.	18µM	.	.	.
CCOc1ccc(Nc2ncnc3c2cnn3C)cc1	?	-	?	-	-	?
Oc1c(C(c2ccc(Cl)cc2Cl)N2CCCC2)sc2nc(-c3ccco3)nn12 (stereo unspecified)	-	.	-	.	.	.
COC(=O)c1ccc(C(=O)Nc2ccc3nc(-c4ccncc4)[nH]c3c2)cc1	-	-	?	-	-	-
COc1ccccc1NS(=O)(=O)c1cc(NC(=O)Nc2cccc(C)c2)ccc1N1CCCCC1	9.2µM	-	15µM	-	-	?
Cc1ccc(-c2ccc(CN3C(C)C(=O)N(Cc4cn(CCC5OCCO5)nn4)CCS3(=O)=O)cc2)cc1 (stereo unspecified)	?	-	16µM	-	-	.
Cc1nnc(SCC2=C(C(=O)O)N3C(=O)C(NC(=O)C(C)n4nc(C(F)(F)F)cc4C)C3SC2)s1 (stereo unspecified)	-	-	-	-	-	-
O=C(O)/C=C/C(=O)Nc1ccccc1SC(F)(F)F	21µM	-	7.3µM	-	-	-
O=c1[nH]c(=S)[nH]c2c1C(c1ccc(Br)cc1)c1c([nH]c(=S)[nH]c1=O)O2	-	-	-	-	-	-
